# HIF-2a block = HIF-2a reporter inhibitors, primary screen, luminescence, 786-0 RCC cells; 786-0 RCC cells HIF-2a reporter, luciferase luminescence, overnight; 360,000 compounds, 0.72% hits; inhibition, % at 18.8 µM;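 active = inhibition of the luminescence signal of 40% or more relative to plate controls, in a single-dose primary screen at 18.75 µM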
# CF NFkB inh = inhibitors of PAF-induced NF-kB signaling, primary screen, cell-based, GFP fluorescence, uHTS; KKLEB NF-kB-GFP reporter, GFP fluorescence overnight; inhibition, % at 5 µM; 360,000 compounds, 0.86% hits; AID 588850, 2011;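 active = at least 50% inhibition at 5 µM, scaled per plate between neutral and stimulator controls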;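 note: PAF is a Pseudomonas aeruginosa culture filtrate used as stimulus; plate controls were PAF-stimulated DMSO wells for no effect and unstimulated DMSO wells for full effect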
# KKLEB tox = cytotoxicity in KKLEB CF airway cells, primary screen, cytotoxicity control for CF NF-kB inhibitor project, cell-based, uHTS, fluorescence assay plates; KKLEB CF airway cells viability, ATPlite luminescence, overnight; active compounds read low; cells stimulated with P. aeruginosa culture filtrate; activity change (cytotoxicity), % at 5 µM; 360,000 compounds, 0.36% hits;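 active = corrected activity change at or below -50% at 5 µM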
# Peg3 promoter = Peg3 promoter-driven luciferase inhibitors, primary screen, cell-based, HeLa, luciferase luminescence. HeLa PEG-Prom luciferase reporter, overnight. inhibition, % at 20 µM. 360,000 compounds, 1.7% hits;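 active = inhibition of at least 50% at 20 µM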
# EBV LMP1 NFkB = EBV LMP1-driven NF-kappaB luciferase reporter inhibitors, primary screen, cell-based, luminescence, single point; LMP1-induced NF-kappaB luciferase reporter cells; AID 504558, 2011; inhibition, % at 12.5 µM; 350,000 compounds, 0.69% hits; in the data active = inhibition above about 41%;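 note: 0% = neutral control wells and 100% = reference inhibitor control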
# TRPM1 prom inh = inhibitors of MITF-dependent TRPM1 promoter reporter, primary screen, cell-based, SK-MEL-5, single point, luciferase; inhibition, % at 12.5 µM; 330,000 compounds, 0.83% hits; SK-MEL-5 TRPM1 promoter luciferase, 24 h; AID 488899, 2010;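 active = mean inhibition across replicates of 60% or more, whatever share of single replicates reaches that level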
# The depositor's hits bear a star; · = not tested or not shown; ! = not confirmed by another sample. The list is not random: actives were taken first. Their share in the collection is about 3%.
SMILES,HIF-2a block,CF NFkB inh,KKLEB tox,Peg3 promoter,EBV LMP1 NFkB,TRPM1 prom inh
O=C(Nc1ccc(Oc2c(F)c(F)c(F)c(F)c2F)cc1)OC1CCN2Cc3ccccc3N=C12 (stereo not drawn),22,-19,4,109*,-98,62*
COc1cc(NC(=O)c2ccco2)c(C(=O)OCC(=O)c2c[nH]c3ccccc23)cc1OC,0,5,-11,75*,9,-7
CC1Cc2cccc3ccc(=O)n(c23)C1 (stereo not drawn),-7,7,0,-14,0,7
O=C(c1ccc(S(=O)(=O)Cc2ccccc2Cl)c([N+](=O)[O-])c1)N1CCN(c2ccccn2)CC1,13,45,-21,39,36,74*
Cc1ccccc1NS(=O)(=O)c1ccc(C(=O)NCc2ccccc2CN2CCCC2)cc1,9,-12,-8,11,-8,·
CN1[C@@H](Cc2ccccc2)COc2cc(N3CCSCC3)ccc2S1(=O)=O,-4,·,·,·,·,·
CCc1ccc(Cn2ncc3c(C(=O)O)cc(C)nc32)cc1,7,2,-8,16,3,-9
Cc1cc(C(=O)N/N=C/c2sc(N3CCOCC3)nc2-c2ccccc2)c(C)o1,-5,-34,-4,10,41*,13
CC1(C(=O)NS(=O)(=O)c2ccccc2C(F)(F)F)CCN1C(=O)COc1ccc(Cl)cc1 (stereo not drawn),6,-5,-2,17,·,·
O=C1c2ccccc2C(=O)c2c(Nc3ccc(CCO)cc3)ccc(O)c21,-30,27,-27,-22,-7,15
Cc1cccc(Nc2nc(N3CCOCC3)nc(N3CCOCC3)n2)c1,29,51*,-14,7,-19,-16
CCOC(=O)CCc1c(C)c2ccc(OCc3cc([N+](=O)[O-])ccc3OC)cc2oc1=O,18,3,-54*,0,-1,9
Cc1cccc(-c2cnc(C(O)c3ccc(-c4ccccc4)cc3)[nH]2)c1 (stereo not drawn),6,25,-4,35,·,·
O=Cc1cc(OCc2ccccc2)ccc1[B-](F)(F)F,-16,-5,-4,-10,55*,15
CON(C)C(=O)CC1(CN(Cc2ccccc2)C(=O)OC(C)(C)C)CCCCC1,7,10,-5,10,-3,21
COc1cc(NC(=O)COc2ccc(-n3cnnn3)cc2)c(OC)cc1Cl,14,37,-49,59*,3,11
CSc1ncccc1C(=O)N1CCN(S(=O)(=O)c2cc(C)ccc2C)CC1,18,3,3,11,5,5
CCN(CC)CCOC(=O)c1ccc(NC(=O)CCCN2C(=O)S/C(=C/c3ccc(OC)cc3)C2=S)cc1,79*,29,-1,108*,17,24
CC(NC(=O)Nc1nnc(C(F)(F)F)s1)(C(F)(F)F)C(F)(F)F,1,46,-1,23,44*,26
CC(C)N1C(=O)/C(=C\c2nc3ccccc3c(=O)n2-c2ccccc2)c2ccccc21,87*,-32,3,36,-3,24
Cc1ccc(S(=O)(=O)Cc2cc(F)c([N+](=O)[O-])cc2[N+](=O)[O-])cc1,15,-2,4,117*,-8,52
COc1cc2c(c(OC)c1OC)-c1ccc(OC)c(=O)cc1C(NC(C)=O)CC2 (stereo not drawn),25,42,-26,-14,11,66*
O=S(=O)(Nc1cc2nc3ccccc3nc2n1Cc1ccccc1)c1ccc(Cl)cc1,-6,52*,-10,23,3,7
Cc1ccccc1-c1cnc2c(c1)C(=O)N([C@@H](C)CO)C[C@@H](C)[C@H](CN(C)Cc1ccccc1F)O2,-2,-14,-4,-12,8,·
CC1CCC(C(C)C)C(OC(=O)Cn2c(-c3ccccc3)[n+](C)c3ccccc32)C1 (stereo not drawn),-2,55*!,-54*!,65*,-21,87*
CC[n+]1c(/C=C2\Sc3ccccc3N2C)ccc2cccc(C)c21,79*,-248,-18,114*,-14,104*
CCCCCCC(=O)N(O)C1CC(=O)N(c2ccc(C)cc2)C1=O (stereo not drawn),-36,25,-7,28,51*,15
CCN1CCN(C(=O)c2ccc(CS(=O)(=O)Cc3ccccc3Cl)o2)CC1,17,0,8,0,1,·

# Screening results from PubChem.
